Compound activity deposited in PubChem BioAssay by National Center for Advancing Translational Sciences (NCATS).
ELG1 DNA repair: blocks ELG1-dependent DNA repair in HEK293T cells; HEK293T ELG1-luciferase reporter, luminescence, 16 h; DNA damage induced by 5-fluorouridine; Potency, µM (top dose mostly 46.1 µM), for the others: at the highest dose activity change, negative = inhibition, hits mostly inhibitors; 330,000 compounds, 2.3% hits; AID 504467; note: potency is the fitted concentration of half-maximal effect; nearly all actives have a fitted effect of over 55% in size
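Reporter activity after DNA damage by 5-fluorouridine is monitored. Compound-treated cells incubate 16 hr at 37 °C, then ONE-Glo is added for 30 min before luminescence reading.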
HT1080NT lethal: kills 2HG-producing HT-1080-NT fibrosarcoma cells; HT-1080-NT fibrosarcoma viability, CellTiter-Glo ATP luminescence, 48 h; 360,000 compounds, 1.6% hits; AID 686970; Potency, µM (top dose mostly 46.1 µM), inactives show top-dose activity, negative = less viability, actives largely listed as cytotoxic;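 note: NT is the 2HG producing partner of a matched IDH1 knockdown line; potency is the fitted concentration of half-maximal effect; 0% = DMSO-treated cells and -100% = media-only wells without cells; nearly all actives have a fitted effect of over 55% in size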
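Toxicity toward the 2HG-producing NT line was scored as %Activity, normalised to DMSO and no-cell wells, from CellTiter-Glo luminescence after 48 hours' treatment.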
IL1B secr inh: inhibitors of inflammasome signaling (IL-1 beta secretion). THP-1 LPS/ATP IL-1B secretion, AlphaLISA, 16 h; active compounds read low. activity change, % at 57.5 µM. 360,000 compounds, 4.7% hits; in the data active = activity change below about -50%; inconclusive = mostly about -30% to -49%
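Secreted IL-1B measured by AlphaLISA bead assay after 16 h compound exposure of THP-1 cells; compounds (final up to 57.5 uM) added 1 h before LPS (250 ng/mL) and ATP (1.25 mM) stimulation; lower signal means less secretion.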
HT1080 IDH1KD tx: HT-1080 IDH1 knockdown cell toxicity (counter line) | AID 686971 | HT-1080 IDH1 knockdown viability, ATP luminescence, 48 h | 360,000 compounds, 2% hits | Potency, µM (titrated, usually from 46.1 µM), without a hit: at the top dose activity, negative = toxicity, most hits filed as cytotoxic;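 note: potency is the fitted concentration of half-maximal effect; 0% = DMSO wells and -100% = cell-free medium wells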
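Viability of IDH1-knockdown HT-1080 fibrosarcoma cells was assessed by CellTiter-Glo after 48 h at 37 °C with titrated compound; concentration-effect curves were classified by fit quality and response size.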
TDP1 cell noCPT: qHTS for Inhibitors of human tyrosyl-DNA phosphodiesterase 1 (TDP1): qHTS in cells in absence of CPT. 420,000 compounds, 15% hits. DT40 Tdp1-/- hTDP1 cells, no CPT, ATP luminescence, 48 h. Potency, µM (doses to about 46.2 µM), inactives show top-dose activity change, negative = growth inhibition, hits mostly inhibitors; note: potency is the fitted concentration of half-maximal effect; nearly all actives have a fitted effect of over 55% in size
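Chicken DT40 Tdp1-/- cells stably complemented with human TDP1 were seeded at 400 cells/well with DMSO in place of 20 nM camptothecin. After compound pinning, cells grew at least 48 hr at 37 °C; viability read by CellTiter-Glo luminescence.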
TDP1 cell CPT: DT40-hTDP1 cell growth loss with CPT | chicken DT40 Tdp1-/-;hTDP1 cells + 20 nM CPT, ATP luminescence, 48 h | Potency, µM (titrated, usually from 46.2 µM), for the others: at the highest dose activity change, negative = growth inhibition, most hits filed as inhibitors | 420,000 compounds, 12% hits | AID 686979; note: potency is the fitted concentration of half-maximal effect; nearly all actives have a fitted effect of over 55% in size
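Cell growth measured by CellTiter-Glo luminescence after a minimum 48 h, 37 C compound exposure with 20 nM CPT in Tdp1-knockout DT40 cells stably expressing hTDP1, seeded 400/well; qHTS titration format.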
Starred values were filed as active, the others as inactive; u = inconclusive; x = not tested or not shown; [ ] = dose if it differs, or a comment. A selection: hits, their analogues and other compounds. The true share with any hit is near 19%. Unless noted, calls come from the whole dose curve; as a rule, active = well fitted curve in the direction sought with a large enough effect; inconclusive = small, poorly fitted or top-dose-only effect, or another doubt; inactive = no such curve, though single readings can be large; an effect the other way counts as inactive or inconclusive. Unless noted, % is set by controls: 0 for no effect and ±100 for the full control effect.

SMILES	ELG1 DNA repair	HT1080NT lethal	IL1B secr inh	HT1080 IDH1KD tx	TDP1 cell noCPT	TDP1 cell CPT
COc1cccc(NC(=O)c2ccc(NC(=O)C3CC(=O)OC34CCCCC4)cc2)c1 (stereo not drawn)	7.3%	5.4%	0.0	1.3%	u	18.4µM*
C=C1c2ccccc2NC(=S)N1Cc1ccc2c(c1)OCO2	u	-0.5%	-18.3	-9.8%	4.11µM*	-27.3%
CCCCn1c(Oc2cccc(C(=O)OC)c2)nc2c1c(=O)n(C)c(=O)n2C	x	x	x	x	2.8%	-15.1%
O=C(/C(=C/O)N=Nc1ccc(Cl)cc1)c1ccncc1	-9.2%	u	-6.9	20.6µM*	25.9µM*	14.6µM*
CCC(c1nnnn1Cc1ccco1)N1CCN(c2cc(Cl)ccc2C)CC1 (stereo not drawn)	-6.6%	-25.4%	-60.1*	-24.6%	u	u
COc1cc(C2Sc3ccccc3NC3=C2C(=O)OC3)cc(OC)c1OC (stereo not drawn)	-10.0%	-3.0%	36.3	u	u	16.4µM*
CC(C)CCn1c(Oc2ccccc2F)nc2c1c(=O)n(C)c(=O)n2C	x	x	x	x	u	18.4µM*
N#Cc1c(NC(=O)C2CC(c3c(F)cccc3Cl)=NO2)sc2c1CCC2 (stereo not drawn)	u	2.1%	0.0	8.6%	0.206µM*	u
Cc1cc(SCC(=O)Nc2nsc(-c3ccc(C(C)(C)C)cc3)n2)nc2ccccc12	x	x	x	x	-99.4%	u
CCn1c(CNC(=O)c2ccc(F)cc2)cc2ccccc21	14.5%	9.7%	26.6	0.0%	u	-8.2%
COC(=O)CN1C(=O)C2(C(C#N)=C(N)Oc3c2c(C)nn3-c2ccccc2)c2ccccc21 (stereo not drawn)	-4.9%	u	-10.1	u	20.6µM*	u
CC1CCC/C(=C\c2ccc(O)cc2)C1=O (stereo not drawn)	x	3.8%	-22.5	-1.1%	-52.6%	-51.7%
O=C(Cc1ccccc1F)Nc1cc(S(=O)(=O)N2CCCCC2)ccc1N1CCOCC1	x	-1.4%	2.9	0.8%	16.4µM*	20.6µM*
CNc1cc(C)nc(-n2nc(C)cc2C)n1	-27.9%	4.7%	0.0	-1.9%	5.17µM*	5.8µM*
Cc1cc(C(=O)CSc2n[nH]c(N)n2)c(C)n1-c1ccc2c(c1)OCO2	13.5%	-3.4%	-10.8	-12.2%	23.1µM*	u
COc1ccc(OC)c(NC(=O)CSc2ccnc(=O)[nH]2)c1	x	x	x	x	-6.1%	-5.0%
CN(Cc1ccccc1)c1nc2c(S(=O)(=O)c3ccccc3)nnn2c2ccsc12	x	x	x	x	-21.7%	1.3%
COc1ccc2[nH]cc(CCNC(=O)Nc3cc(C)cc(C)c3)c2c1	x	x	x	x	-2.8%	-3.8%
COc1cc(-c2coc3c(C(=O)NCc4ccncc4)cccc23)ccc1O	x	-7.6%	-67.3*	-11.6%	-90.6%	-98.8%
O=[N+]([O-])c1cccnc1Oc1ccc(OCc2ccccc2)cc1	u	6.3%	u	-5.3%	10.2%	2.5%
O=C(Nc1ccccc1)C1=C[C@@H](C2CCCCC2)C[C@@H](OCc2ccc(CO)cc2)O1	u	-17.5%	0.0	-21.6%	23.1µM*	18.4µM*
Cc1cc2[nH]c3ccccc3c2c(C)n1	-6.1%	-29.8%	-94.2*	u	16.4µM*	u
COCc1c(C(=O)N2CCCCC2c2cccnc2)cnn1-c1ncc2c(n1)-c1ccccc1CCC2 (stereo not drawn)	x	x	x	x	u	-12.2%[9.04 µM]
COc1ccc(-c2nnc(SCC(=O)Nc3ccc(Cl)cc3)s2)cc1	x	x	x	x	-19.3%	-22.8%
Cc1ccc(C)c(NC(=O)CN2C(=O)C3(SCC(=O)N3c3ccc(C)c(C)c3)c3ccccc32)c1 (stereo not drawn)	x	x	x	x	18.4µM*	u
SMILES	ELG1 DNA repair	HT1080NT lethal	IL1B secr inh	HT1080 IDH1KD tx	TDP1 cell noCPT	TDP1 cell CPT
Cc1ccc2nc(/C(C#N)=C/c3ccc(O)c(O)c3)[nH]c2c1	u	-15.2%	24.1	u	18.4µM*	18.4µM*
COc1cc(OC)cc(C(=O)OC/C(O)=C(\C#N)c2nc3ccccc3[nH]2)c1	-11.6%	-27.7%	40.9	-28.1%	u	u
CC1CCCN(C(=O)CCc2ccccc2)C1 (stereo not drawn)	u	16.8%	-1.9	19.8%	-6.9%	7.8%
Cc1ccc(S(=O)(=O)N(CC(=O)NCc2cccnc2)c2ccc(F)cc2)cc1	-2.0%	-0.1%	7.2	14.0%	18.4µM*	-25.4%
COc1ccc(NC(=S)N/N=C/c2ccc(F)c(F)c2)cc1	22.9%	u	10.1	20.6µM*	u	u
COc1c(C(=O)Nc2ccccc2N2CCOCC2)cc2ccccc2c1Br	x	-7.3%	-10.1	-7.6%	23.1µM*	u
O=C(Cn1cnc2c(oc3ccccc32)c1=O)Nc1ccc(F)cc1F	x	x	x	x	-14.6%	-15.6%
Cn1c(=S)c2[nH]c(SCC3CCCO3)nc2n(C)c1=O (stereo not drawn)	x	0.4%	-87.6*	-7.9%	1.16µM*	1.3µM*
CCOc1ccc(-c2c(C)nn3c(C)c(C(=O)NC(C)c4ccccc4)cnc23)cc1OCC (stereo not drawn)	x	x	x	x	16.4µM*	20.6µM*
Cc1ccc(/C=C/c2onc(C)c2S(=O)(=O)N2CCC(C(=O)Nc3cc(C)ccc3C)CC2)cc1	x	x	x	x	-14.7%	-16.2%
CN1CCN(C(=O)CCN2C(=O)/C(=C\c3ccc(Cl)cc3Cl)SC2=S)CC1	0.0%	u	-84.6*	u	11.6µM*	14.6µM*
C[C@H]1CN([C@@H](C)CO)C(=O)c2cc(C#CC3CCCC3)cnc2O[C@H]1CN(C)C(=O)Cc1ccccn1	x	14.7%	-1.2	0.9%	3.7%	4.4%
CC(=O)Nc1cnc(/C=C\CCCO)cn1	x	11.6%	8.2	26.0%	-1.4%	-0.2%
Cc1cc(NC(=O)CS(=O)(=O)c2cn(Cc3cccc(Br)c3)c3ccccc23)no1	x	u	-54.3*	20.6µM*	u	25.9µM*
CO/N=C\CC(=O)Nc1ccc(F)cc1	8.2%	8.3%	42.2	1.5%	-6.5%	-1.0%
COc1cccc(Cn2c(=S)[nH]c3ccc(N4CCOCC4)cc3c2=O)c1	-6.1%	-22.7%	24.0	-22.0%	-10.3%	-14.8%
CCOc1ccc(Cl)cc1/C=N/O	-22.6%	8.8%	5.0	-0.2%	-0.8%	1.9%
CC(c1ccccc1)C1C(C#N)=C(N)OC2=C1C(=O)CC(C)(C)C2 (stereo not drawn)	-22.7%	-1.2%	-16.8	0.3%	5.6%	-5.5%
CCOC(=O)N1CCN(Cc2c(O)ccc3ccccc23)CC1	u	3.3%	2.8	1.8%	2.4%	-21.0%
